Several values for one entry are separate records, joined by “and”; a condition that tells them apart may be missing. Identical values can stand only once. This is part of a sample that, as a whole, favours compounds with a hit. Of some 83,000 tested, about 20% had one in any assay.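 Interpretation: 100, growth as untreated; towards 0, rising growth inhibition; 0, no net growth; 0 to -100, cell death. Compounds scoring below 10 were considered active.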 Activity calls are given as the source filed them.
Tests used:
Assay in all cases: NCI-60 one-dose screen, 48 h (100 = growth as untreated, 0 = no growth, -100 = all killed)
Settings in all cases: 10 µM unless noted
HCT-15 colon = test system: HCT-15 colon
HT29 colon = test system: HT29 colon
SNB-75 CNS = test system: SNB-75 CNS
SNB-19 CNS = test system: SNB-19 CNS
U251 CNS = test system: U251 CNS
PC-3 prostate = test system: PC-3 prostate
SK-MEL-5 melanoma = test system: SK-MEL-5 melanoma
UACC-62 melanoma = test system: UACC-62 melanoma
LOX IMVI melanoma = test system: LOX IMVI melanoma
SK-MEL-28 melanoma = test system: SK-MEL-28 melanoma
SK-MEL-2 melanoma = test system: SK-MEL-2 melanoma
EKVX NSCLC = test system: EKVX NSCLC
SN12C renal = test system: SN12C renal
UO-31 renal = test system: UO-31 renal
TK-10 renal = test system: TK-10 renal
ACHN renal = test system: ACHN renal
CAKI-1 renal = test system: CAKI-1 renal
A498 renal = test system: A498 renal
HL-60(TB) leukemia = test system: HL-60(TB) leukemia
CCRF-CEM leukemia = test system: CCRF-CEM leukemia

Measured: growth

O=[P+](O)c1cccnc1
inactive: HCT-15 colon 106% | HT29 colon 93.7% | SNB-75 CNS 94.3% | SNB-19 CNS 106% | U251 CNS 99.6% | PC-3 prostate 96.7% | SK-MEL-5 melanoma 102% | UACC-62 melanoma 103% | LOX IMVI melanoma 98.1% | SK-MEL-28 melanoma 106% | SK-MEL-2 melanoma 106% | EKVX NSCLC 101% | SN12C renal 102% | UO-31 renal 91.5% | TK-10 renal 103% | ACHN renal 110% | CAKI-1 renal 102% | A498 renal 111% | HL-60(TB) leukemia 107% | CCRF-CEM leukemia 98.3%

CC/C(Cc1ccccc1)=C(\c1ccc(OCCN2CCCC2)cc1)c1ccc(OC(=O)NCc2ccccc2)cc1
inactive: SNB-75 CNS 57.7% | SNB-19 CNS 54.9% | U251 CNS 12.5% | PC-3 prostate 47.8% | SK-MEL-5 melanoma 19.3% | LOX IMVI melanoma 49.3% | SK-MEL-2 melanoma 95.2% | EKVX NSCLC 66.9% | SN12C renal 54.2% | UO-31 renal 33.8% | TK-10 renal 84.7% | ACHN renal 63% | CAKI-1 renal 87.8% | A498 renal 74.1% | CCRF-CEM leukemia 33.7%
active: HCT-15 colon -11.5% | HT29 colon -42.1% | UACC-62 melanoma -45.4% | SK-MEL-28 melanoma -60.3% | HL-60(TB) leukemia -1.94%

c1ccc2c(c1)sc1ccccc12
inactive: HCT-15 colon 103% | HT29 colon 99.8% | SNB-75 CNS 85.3% | SNB-19 CNS 98.4% | U251 CNS 99.3% | PC-3 prostate 84.7% | SK-MEL-5 melanoma 91.1% | UACC-62 melanoma 100% | LOX IMVI melanoma 93.9% | SK-MEL-28 melanoma 105% | SK-MEL-2 melanoma 113% | EKVX NSCLC 93.6% | SN12C renal 98.4% | UO-31 renal 79.2% | ACHN renal 89.6% | CAKI-1 renal 84.4% | A498 renal 113% | CCRF-CEM leukemia 103%

OCCNC1CCCCC1
inactive: HCT-15 colon 98.7% | HT29 colon 109% | SNB-75 CNS 96.3% | SNB-19 CNS 105% | U251 CNS 106% | PC-3 prostate 103% | SK-MEL-5 melanoma 103% | UACC-62 melanoma 97.2% | LOX IMVI melanoma 104% | SK-MEL-28 melanoma 104% | SK-MEL-2 melanoma 104% | EKVX NSCLC 97.9% | SN12C renal 100% | TK-10 renal 106% | ACHN renal 102% | CAKI-1 renal 102% | A498 renal 93.4% | HL-60(TB) leukemia 100% | CCRF-CEM leukemia 103%

CC[CH2][Sn]([Cl])([Cl])[CH2]CC.Oc1ccccc1C=NCCN=Cc1ccccc1O
26% (inactive) and -21.6% (active): U251 CNS
7.92% (active) and 64.9% (inactive): HL-60(TB) leukemia
17.6% (inactive) and -44.9% (active): TK-10 renal
active: A498 renal 7.69% and -34% | CCRF-CEM leukemia 2.05% and 0.18%
inactive: HCT-15 colon 59.8% and 60.4% | HT29 colon 79.1% and 58.3% | SNB-75 CNS 50.7% | SNB-19 CNS 79.2% and 67.5% | PC-3 prostate 84.9% and 70.9% | SK-MEL-5 melanoma 60.1% and 50% | UACC-62 melanoma 39.8% and 32.3% | SK-MEL-28 melanoma 48.3% and 45.7% | SK-MEL-2 melanoma 34.1% and 13.1% | EKVX NSCLC 85.2% and 75.2% | SN12C renal 52.2% and 58.8% | UO-31 renal 53.9% and 32.8% | CAKI-1 renal 50.4% and 33.6%
17.4% (inactive) and -11.1% (active): LOX IMVI melanoma

O=[N+]([O-])c1ccc2scc3c4ccccc4nc-3c2c1
inactive: SNB-19 CNS 46.7% | EKVX NSCLC 37.1% | A498 renal 44.9%
active: HCT-15 colon -36.7% | HT29 colon -47% | SNB-75 CNS -42% | U251 CNS -92.4% | PC-3 prostate -53.4% | SK-MEL-5 melanoma 8.28% | UACC-62 melanoma -61% | LOX IMVI melanoma -87.1% | SK-MEL-28 melanoma -56.1% | SK-MEL-2 melanoma -63.2% | SN12C renal -36% | UO-31 renal -85.4% | ACHN renal -97.5% | CAKI-1 renal -40.6% | HL-60(TB) leukemia 1.24% | CCRF-CEM leukemia -12.3%

CN1CCc2cc3c(cc2C1O)OCO3 (stereo not given)
inactive: HCT-15 colon 98.9% and 94% | HT29 colon 96.1% and 108% | SNB-75 CNS 81.1% and 104% | SNB-19 CNS 123% and 100% | U251 CNS 90.6% and 103% | PC-3 prostate 77% and 89.3% | UACC-62 melanoma 34.2% and 94.5% | LOX IMVI melanoma 71.4% and 102% | SK-MEL-28 melanoma 94.7% and 115% | SK-MEL-2 melanoma 76.1% and 108% | EKVX NSCLC 107% and 92.8% | SN12C renal 112% and 99.6% | UO-31 renal 101% and 82.7% | ACHN renal 100% and 101% | CAKI-1 renal 87.5% and 95.4% | A498 renal 121% and 98% | HL-60(TB) leukemia 99.7% | CCRF-CEM leukemia 86.8% and 103%
-13.9% (active) and 105% (inactive): SK-MEL-5 melanoma

O=C(O)c1cc([N+](=O)[O-])cc([N+](=O)[O-])c1
inactive: HCT-15 colon 109% | HT29 colon 96.6% | SNB-75 CNS 86.8% | SNB-19 CNS 105% | U251 CNS 91.8% | PC-3 prostate 84.6% | SK-MEL-5 melanoma 98% | UACC-62 melanoma 105% | LOX IMVI melanoma 97% | SK-MEL-28 melanoma 106% | SK-MEL-2 melanoma 87.1% | EKVX NSCLC 104% | SN12C renal 97.5% | UO-31 renal 92% | CAKI-1 renal 93.8% | A498 renal 92.6% | CCRF-CEM leukemia 80.6%

COC(=O)C12C3C4C1C1C2C3C41NC(=O)c1csc([C@@H](C[C@H](C(C)C)N(C)C(=O)[C@@H](NC(=O)[C@H]2CCCCN2C)C2CC2)OC(C)=O)n1 (stereo not given in full)
active: HT29 colon -16.7% | SK-MEL-5 melanoma -14.7% | A498 renal -3.52% | HL-60(TB) leukemia -37.4%
inactive: HCT-15 colon 12.6% | SNB-75 CNS 45.3% | SNB-19 CNS 39.7% | U251 CNS 10.8% | PC-3 prostate 23.5% | UACC-62 melanoma 48% | LOX IMVI melanoma 16.3% | SK-MEL-28 melanoma 57.8% | SK-MEL-2 melanoma 19.1% | EKVX NSCLC 60.2% | SN12C renal 31.1% | UO-31 renal 45.6% | ACHN renal 36.4% | CAKI-1 renal 38.1% | CCRF-CEM leukemia 16.5%

O=C(O)c1ccc(=O)[nH]c1
inactive: HCT-15 colon 97.5% and 103% | HT29 colon 109% and 97.7% | SNB-75 CNS 101% and 91.6% | SNB-19 CNS 94.4% and 102% | U251 CNS 97.5% and 91% | PC-3 prostate 103% and 90.1% | SK-MEL-5 melanoma 101% and 100% | UACC-62 melanoma 88.7% and 98.6% | LOX IMVI melanoma 103% and 93.4% | SK-MEL-28 melanoma 106% and 110% | SK-MEL-2 melanoma 85.4% and 102% | EKVX NSCLC 111% and 98.7% | SN12C renal 88.4% and 95.5% | UO-31 renal 92.2% and 88% | TK-10 renal 94.8% and 97.5% | CAKI-1 renal 98.3% | A498 renal 63.4% and 107% | HL-60(TB) leukemia 109% and 102% | CCRF-CEM leukemia 106% and 95.4%

C/C(=C(\c1ccc(OCCN2CCOCC2)cc1)c1ccc(OC(=O)Cc2ccccc2)cc1)c1ccc(Cl)cc1
inactive: HCT-15 colon 91.4% | HT29 colon 77.1% | SNB-75 CNS 95.7% | SNB-19 CNS 96.3% | U251 CNS 99.2% | PC-3 prostate 68.2% | SK-MEL-5 melanoma 86.6% | UACC-62 melanoma 85.4% | LOX IMVI melanoma 98.6% | SK-MEL-28 melanoma 103% | SK-MEL-2 melanoma 81.5% | EKVX NSCLC 95.4% | SN12C renal 91.2% | UO-31 renal 85.5% | TK-10 renal 90.8% | CAKI-1 renal 78.7% | A498 renal 96.8% | HL-60(TB) leukemia 82.9% | CCRF-CEM leukemia 84.9%

CN(C)c1ccc(N)cc1
inactive: HCT-15 colon 106% and 83.6% | HT29 colon 102% and 37.4% | SNB-75 CNS 83.4% and 62.8% | SNB-19 CNS 99.5% and 47.8% | U251 CNS 98.2% and 17.5% | PC-3 prostate 81.3% and 50.8% | SK-MEL-5 melanoma 96.4% and 44.5% | UACC-62 melanoma 89% and 43.3% | LOX IMVI melanoma 94.2% and 27.2% | SK-MEL-28 melanoma 115% and 73.2% | SK-MEL-2 melanoma 94.2% and 71.7% | EKVX NSCLC 96.2% and 32.4% | SN12C renal 96.2% and 64.7% | UO-31 renal 75% | TK-10 renal 117% and 26.5% | CAKI-1 renal 78.2% | A498 renal 108% and 62.7% | HL-60(TB) leukemia 95.1% and 38.5% | CCRF-CEM leukemia 87.5% and 36%

CC1(C)C=Cc2c(ccc3c2[N+]([O-])=C2C3=C[C@@]34NC(=O)[C@]5(CCCN5C3=O)C[C@@H]4C2(C)C)O1
inactive: HCT-15 colon 46.8% | HT29 colon 24.6% | SNB-75 CNS 62.1% | SNB-19 CNS 50.7% | U251 CNS 35.3% | PC-3 prostate 45.5% | SK-MEL-5 melanoma 19.2% | UACC-62 melanoma 64.6% | LOX IMVI melanoma 27.6% | SK-MEL-28 melanoma 71.1% | SK-MEL-2 melanoma 69.8% | EKVX NSCLC 34.3% | SN12C renal 30.7% | UO-31 renal 73.5% | ACHN renal 39.7% | CAKI-1 renal 27% | A498 renal 69% | HL-60(TB) leukemia 33.6% | CCRF-CEM leukemia 14.2%

CCC1(NC(=O)c2cc(F)c(F)c(F)c2F)C(=O)NC(=O)N(C(C)C)C1=O (stereo not given)
inactive: HCT-15 colon 12.4% | HT29 colon 76.6% | SNB-75 CNS 88.4% | SNB-19 CNS 92.7% | U251 CNS 90.6% | PC-3 prostate 93% | SK-MEL-5 melanoma 64.7% | UACC-62 melanoma 48.6% | LOX IMVI melanoma 42% | SK-MEL-28 melanoma 53.2% | SK-MEL-2 melanoma 68.4% | EKVX NSCLC 93.1% | SN12C renal 81.7% | UO-31 renal 68.2% | ACHN renal 96.6% | CAKI-1 renal 93.6% | A498 renal 98.2% | CCRF-CEM leukemia 87.3%
active: HL-60(TB) leukemia -22.6%

Reference: PubChem BioAssay (NCI)
